Experimental data: PubChem BioAssay (NCI)
Values joined by “and” are separate entries in the source; they are usually repeats but may differ in a detail not shown here. Equal values may be shown once. This is part of a sample that, as a whole, favours compounds with a hit. Of some 83,000 tested, about 20% had one in any assay.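 The test compound was applied at a single concentration to cells in 96-well plates for 48 hours, and percent growth was recorded.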 Values without a mark were called inactive. Active and inactive are the calls of the source. The calls were made as follows: active = growth percent below 10; inactive = the rest.

Columns and labels:
Assay in all cases: NCI-60 one-dose screen, 48 h (100 = growth as untreated, 0 = no growth, -100 = all killed)
Settings in all cases: 10 µM unless noted
NCI-H23 lung = test system: NCI-H23 lung
NCI-H226 lung = test system: NCI-H226 lung
NCI-H322M lung = test system: NCI-H322M lung
HOP-62 NSCLC = test system: HOP-62 NSCLC
NCI-H460 lung = test system: NCI-H460 lung
HOP-92 NSCLC = test system: HOP-92 NSCLC
NCI-H522 lung = test system: NCI-H522 lung
A549/ATCC NSCLC = test system: A549/ATCC NSCLC
786-0 renal = test system: 786-0 renal
COLO 205 colon = test system: COLO 205 colon

Compound	growth (NCI-H23 lung)	growth (NCI-H226 lung)	growth (NCI-H322M lung)	growth (HOP-62 NSCLC)	growth (NCI-H460 lung)	growth (HOP-92 NSCLC)	growth (NCI-H522 lung)	growth (A549/ATCC NSCLC)	growth (786-0 renal)	growth (COLO 205 colon)
CN(C)c1nc(NCCNS(=O)(=O)c2ccc(C(=O)/C=C/c3ccccc3)cc2)nc(N2CCOCC2)n1	93.2%	82.6%	96.9%	108%	101%	94.9%	67.5%	78.8%	66.4%	105%
COc1ccc2oc(=O)c(-c3csc(N/N=C(\C)c4cc(OC)c(OC)c(OC)c4)n3)cc2c1	84%	89.7%	96.8%	109%	79.1%	96.8%	85.8%	101%	90.5%	99.8%
CC[C@]12C=CCN3CC[C@@]4(c5ccc(OC)cc5N(C)[C@H]4[C@@](O)(C(=O)OC)[C@@H]1OC(=O)CCC[P+](c1ccc(OC)cc1)(c1ccc(OC)cc1)c1ccc(OC)cc1)[C@@H]32	-92.5% (active)	-80.3% (active)	-97.7% (active)	-81.6% (active)	-85.2% (active)	-82.9% (active)	-89.4% (active)	-91.4% (active)	-89.5% (active)	-64.4% (active)
C=CCSc1nnc(-c2ccc(-c3nc4ccccc4[nH]3)cc2)o1	89.9%	95.5%	97.7%	84.2%	87.1%	79.1%	70.4%	73.5%	77.6%	82.6%
Cn1cc(-c2cc(N)n3nc(-c4c[nH]c5ccccc45)cc3n2)c2cc(F)ccc21	44.7%	91.4%	65.1%	-22.1% (active)	-23.9% (active)	31.3%	-61.8% (active)	13.7%	-2.12% (active)	-47.4% (active)
COC(=O)c1cccc(Oc2ccc(NC(=O)Nc3cc(C(F)(F)F)ccc3F)cc2)c1	69.3%	57.5%	91.1%	-8.81% (active)	30.6%	40.7%	49.8%	47%	47.3%	88.2%
CC(C)CN1C(=O)/C(=C\C(=O)c2cc3ccccc3oc2=O)c2ccccc21	90.5%	83.5%	96.7%	97.9%	103%	104%	31.5%	109%	105%	26.8%
O=C1Nc2cc(-c3ccc(NS(=O)(=O)c4ccc([N+](=O)[O-])cc4)cc3)ccc2/C1=C/c1ccc[nH]1	3.29% (active)	-12.3% (active)	62.2%	0.132% (active)	3.96% (active)	-29.9% (active)	-5.99% (active)	-31.9% (active)	-8.24% (active)	-31.8% (active)
CCCCCCCOc1ccc(S(=O)(=O)Nc2ccc(C)c(F)c2C(=O)O)cc1	93.2%	88%	100%	98%	102%	8.57% (active)	84.3%	103%	95%	122%
CCOC(=O)c1ccc(NC(=S)NC(=O)c2cccc(NC(=O)c3ccc(C)cc3)c2)cc1	66.8%	32.2%	74.7%	40.4%	75.9%	36.4%	50.6%	48.2%	81.2%	77.9%
Clc1ccc2c(NCCNC34CC5CC(CC(C5)C3)C4)ccnc2c1	-73.2% (active)	-24.4% (active)	-61.7% (active)	-76.7% (active)	-63.1% (active)	-64.7% (active)	-76.7% (active)	-33% (active)	-79.8% (active)	-58.1% (active)
COc1cc2cc(C(=O)N3C[C@@H](CCl)c4c3cc(OC(=O)N(CCC(=O)N3CCN(C)CC3)C3CCCCC3)c3ccccc43)[nH]c2c(OC)c1OC	-86.8% (active)	-11.1% (active)	-28.6% (active)	-55.7% (active)	-73.1% (active)	-71% (active)	-82% (active)	-24.1% (active)	-96% (active)	-66.7% (active)
Cc1oc(-c2ccccc2)nc1CN[C@@H]1C[C@@H]2C[C@H]([C@H]1C)C2(C)C	-30% (active)	-29.8% (active)	57.9%	75%	4.28% (active)	-11.4% (active)	30.8%	50.9%	21.8%	-69.3% (active)
Clc1ccc(-c2nc3c4c(-c5ccccc5)c(-c5ccccc5)n(Cc5ccccc5)c4ncn3n2)cc1	2.75% (active)	-3.39% (active)	21%	19.8%	3.08% (active)	-23.1% (active)	-28.5% (active)	14.1%	5.51% (active)	-59.2% (active)
NS(=O)(=O)c1ccc(N2N=C(c3ccc(NC(=O)Nc4ccccc4)cc3)CC2c2ccc(Br)cc2)cc1 (stereo not given)	-95.2% (active)	-84.2% (active)	-87.3% (active)	-70.3% (active)	-83.9% (active)	-87% (active)	-79.7% (active)	-57.7% (active)	-85.7% (active)	-53.5% (active)
COc1ccc(-c2nc3ccccc3n2CC(=O)N=Nc2c(O)[nH]c3ccc(OC)cc23)cc1	89.7%	-18.8% (active)	89.4%	67.4%	10.5%	-7.89% (active)	47.8%	37%	42.4%	36%
Clc1ccc(Nc2nnc(-c3c[nH]c4ccccc34)o2)cc1	77.9%	66.7%	91.3%	67.8%	83%	70.9%	24.2%	68.6%	90.1%	116%
O=C1Nc2cc(-c3ccc(NS(=O)(=O)c4ccc(-c5ccccc5)cc4)cc3)ccc2/C1=C/c1ccc[nH]1	4.1% (active)	66.5%	47.3%	75.9%	3.38% (active)	16.1%	-11.8% (active)	10.5%	58.4%	0.446% (active)
NC1(c2ccc(-c3ccc4ncnc(NCc5ccccc5)c4c3)cn2)COC1	108% and 105%	103% and 111%	109% and 97%	118% and 112%	106% and 112%	112% and 120%	109% and 105%	111% and 109%	115% and 104%	112% and 126%
O=C(c1ccc(Cl)cc1)C1[C@H](c2ccccc2Cl)[C@@H](c2ccccc2)NC12C(=O)Nc1ccc(Br)cc12 (stereo not given in full)	-80.5% (active)	-89.1% (active)	-47.3% (active)	-88% (active)	-78.8% (active)	-84.3% (active)	-73.4% (active)	-41.7% (active)	-67% (active)	-83.3% (active)
COc1ccc(NC(=O)NN2C(=O)c3ccccc3N(C)C2c2ccc(OC)cc2)cc1 (stereo not given)	100%	106%	95.8%	97.8%	109%	102%	93%	108%	65.8%	103%
FC(F)(F)c1cc2c(Cl)ncnc2n1CCN1CCCCC1	34.8%	97.8%	64.2%	76.3%	57.9%	94.3%	-80.1% (active)	95.5%	92.5%	75.2%
COc1ccc2[nH]c(O)c(N=Nc3nc(-c4ccc(Br)cc4)cs3)c2c1	-6.52% (active)	-36.4% (active)	28.2%	-10.1% (active)	-35.4% (active)	-34.4% (active)	19.1%	-41.3% (active)	-81.3% (active)	-13.2% (active)
CC1=C(C(=O)Nc2ccccc2)C(c2cccc(Cl)c2Cl)n2c(nc3ccccc32)N1 (stereo not given)	61.3%	70.5%	60.3%	88.6%	25.7%	40.6%	25.3%	33.2%	53.4%	63.9%
COc1ccc(SC2c3cc(OC)ccc3Oc3nc(N)c(C#N)c(N)c32)cc1 (stereo not given)	85.6%	87.1%	83.5%	68.2%	74.3%	116%	78.4%	95.8%	74.8%	101%
